About 14,000 (4.5%) of roughly 310,000 compounds showed an effect of 50% or more. Effects have a minus sign here. The list comes from a sample in which strong results are over-represented; it also holds similar structures and randomly drawn compounds.
molecular target: human ether-à-go-go-related gene (hERG) potassium channel (human, UniProt Q12809); assay: primary screen, population patch clamp on CHO cells stably expressing hERG; higher = less effect of the substance
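Note: peak tail current of the secondary pulse compared with the same well before compound.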

human ether-à-go-go-related gene (hERG) potassium channel, sequence (Q12809 whole entry, looked up): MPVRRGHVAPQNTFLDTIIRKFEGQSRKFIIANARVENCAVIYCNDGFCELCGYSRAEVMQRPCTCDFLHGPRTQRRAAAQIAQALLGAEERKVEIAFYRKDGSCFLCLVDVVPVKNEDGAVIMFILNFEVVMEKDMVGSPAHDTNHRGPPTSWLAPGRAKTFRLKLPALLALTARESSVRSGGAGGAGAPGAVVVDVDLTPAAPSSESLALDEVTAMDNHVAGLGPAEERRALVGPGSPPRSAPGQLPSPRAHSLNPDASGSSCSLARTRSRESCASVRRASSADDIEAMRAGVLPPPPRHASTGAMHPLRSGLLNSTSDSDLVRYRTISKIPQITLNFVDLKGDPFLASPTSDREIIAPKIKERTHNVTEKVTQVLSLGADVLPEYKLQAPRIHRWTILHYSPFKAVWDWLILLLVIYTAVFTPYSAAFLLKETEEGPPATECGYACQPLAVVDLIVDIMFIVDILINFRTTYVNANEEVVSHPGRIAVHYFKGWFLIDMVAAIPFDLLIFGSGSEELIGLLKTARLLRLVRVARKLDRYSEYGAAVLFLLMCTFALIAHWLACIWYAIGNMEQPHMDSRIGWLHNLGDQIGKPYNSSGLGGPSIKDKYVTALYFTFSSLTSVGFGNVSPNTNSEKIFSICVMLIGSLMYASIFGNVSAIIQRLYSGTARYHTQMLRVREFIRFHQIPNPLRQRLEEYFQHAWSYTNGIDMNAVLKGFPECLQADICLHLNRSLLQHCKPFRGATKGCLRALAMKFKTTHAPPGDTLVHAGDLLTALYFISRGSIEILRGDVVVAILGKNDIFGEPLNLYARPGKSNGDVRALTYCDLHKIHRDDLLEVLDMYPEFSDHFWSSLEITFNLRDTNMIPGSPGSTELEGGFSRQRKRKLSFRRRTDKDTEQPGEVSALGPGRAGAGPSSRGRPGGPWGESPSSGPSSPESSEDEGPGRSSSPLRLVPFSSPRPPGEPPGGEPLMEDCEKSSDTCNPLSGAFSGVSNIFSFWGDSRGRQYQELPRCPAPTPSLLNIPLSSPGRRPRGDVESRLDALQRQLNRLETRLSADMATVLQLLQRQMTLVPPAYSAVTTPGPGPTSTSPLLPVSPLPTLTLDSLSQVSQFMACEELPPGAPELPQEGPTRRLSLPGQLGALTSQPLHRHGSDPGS

| SMILES | hERG current change (%, negative = inhibition) at 10uM |
| --- | --- |
| COc1ccc(CN2CCC(CNC(=O)NC3CCCCC3)CC2)cc1 | -67.7% |
| Cc1ccn2c(=O)nc(SCC(=O)c3ccc(Cl)cc3)nc2c1 | -31.2% |
| CNC(=O)c1ccsc1NC(=O)CCS(=O)(=O)c1ccc(Cl)cc1 | -18.1% |
| Cc1sc2nc(CN3CCCC3)nc(N3CCC(C(N)=O)CC3)c2c1C | -3.64% |
| CN(C1CCCC1)C1CCN(C(=O)CNC(=O)/C=C/c2ccc(F)cc2)CC1 | -62.6% |
| O=C(c1ccc(Cl)cc1)C1CCCN(Cc2cccc3cnccc23)C1 (stereo not drawn) | -44.8% |
| CNC(=O)/C(C#N)=C/c1ccc(-c2ccccc2[N+](=O)[O-])o1 | 8.72% |
| Cc1noc(C)c1COC(=O)C1CC(O)CN1S(=O)(=O)c1ccc(Cl)cc1 (stereo not drawn) | -8.48% |
| COc1cc(C(=O)NCc2nnc(SCC(=O)NCc3ccccc3)o2)cc(OC)c1OC | 17.6% |
| O=C(O)C(=O)O.O=C(c1cccc(Cl)c1)N1CCN(Cc2c[nH]c3ccccc23)CC1 | -20.4% |
| CCn1c(CNC(=O)c2ccccc2Br)nnc1SCC(=O)Nc1nncs1 | 3.2% |
| CC(=O)Nc1ccc(NC(=O)c2oc3cc(C)c(C)cc3c2C)cc1 | 7.5% |
| S=c1[nH]nc(-c2ccc3ccccc3n2)o1 | 17.2% |
| Cc1ccc(S(=O)(=O)NN2C(=O)/C(=C/c3ccc(C(=O)O)cc3)SC2=S)cc1 | 19.9% |
| O=C(CSc1nncn1-c1ccccc1)N1CCCC1 | 2.66% |
| Cc1ccc(C(CC(=O)N2CCCC2)c2ccccc2)c(O)c1 (stereo not drawn) | 4.04% |
| CC(C)CCN1CCN(Cc2cccn2-c2ccc(Cl)cn2)CC1CCO (stereo not drawn) | -64.8% |
| Cn1ncc(Cl)c1C(=O)NNC(=O)Nc1cccc2ccccc12 | 7.09% |
| CCC(=O)NC1CC2CCCC(C1)N2Cc1ccc(C)cc1 (stereo not drawn) | -37.4% |
| CCN(CC)C(=O)Cn1cc(C(=O)C(=O)N2CCN(c3ccc(OC)cc3)CC2)c2ccccc21 | 16.1% |
| CCCC/C(O)=C1\C(=O)CCCC1=NCCc1c(C)[nH]c2ccccc12 | -12% |
| CCCCOC(=O)C1=C(C)NC(=O)NC1c1ccccc1 (stereo not drawn) | 6.12% |
| CCCCCCCNC(=O)CC(NS(=O)(=O)c1ccc(NC(C)=O)cc1)C(C)C (stereo not drawn) | 3.19% |
| COc1ccc(C(CC(=O)N2CCCC2)c2c(OC)cc(OC)c3c(-c4ccccc4)cc(=O)oc23)cc1 (stereo not drawn) | -5.46% |

| SMILES | hERG current change (%, negative = inhibition) at 10uM |
| --- | --- |
| CN1CCN(c2ccc(S(=O)(=O)N3CCCCC3)cc2NC(=O)COc2ccc([N+](=O)[O-])cc2)CC1 | -34.3% |
| CCCOC(=O)c1ccc(NC(=O)/C=C/c2cccs2)cc1 | 0.453% |
| CNC(=O)/C(C#N)=C/c1ccc(-c2ccc(OC)cc2[N+](=O)[O-])o1 | -1.67% |
| N#C/C(=C\c1ccc(N2CCOCC2)c([N+](=O)[O-])c1)c1nc2ccccc2[nH]1 | -59.6% |
| O=[N+]([O-])c1ccc(N2CCN(Cc3ccc4c(c3)OCO4)CC2)nc1 | -54.4% |
| O=C(NC1CCN(Cc2ccccc2)CC1)c1ccccc1OCc1ccccc1Cl | -69.2% |
| O=C(c1ccco1)N1CCN(c2nc(C3CC3)nc3sc4c(c23)CCCC4)CC1 | -29.7% |
| Cc1ccc(CSc2ncnc3c2cnn3-c2ccc(C)cc2)cc1 | 30.7% |
| Clc1cccc(OCCN2CCN(CCOc3cccc(Cl)c3)CC2)c1 | -70.8% |
| O=C1CCCN1CC(O)CS(=O)(=O)c1ccc(Cl)cc1 (stereo not drawn) | 16.7% |
| Cl.Clc1cccc(OCCN2CCCC2)c1 | 2.13% |
| CC(=O)NC12CC3CC(C1)CC(C(=O)Nc1nc4ccc(F)cc4s1)(C3)C2 | -56.9% |
| Cc1noc(C)c1COC(=O)CN(C)S(=O)(=O)c1ccc(Cl)cc1 | -14.4% |
| CC(CCN1CCN=C1Nc1ccccc1)c1ccccc1 (stereo not drawn) | -33.8% |
| Cn1c(=O)c2c(=O)cc(NNC(=O)C(C)(C)C)[nH]c2n(C)c1=O | 0.349% |
| CCn1c(-c2ccc(Cl)cc2)n[nH]c1=S | 13.2% |
| CCn1cc(SCC(=O)Nc2cc(C)on2)c2ccccc21 | 7.98% |
| O=C(C1CCOCC1)N1CCCC(N2CCN(c3ccc(F)cc3)CC2)C1 (stereo not drawn) | -3.64% |
| CN(C)c1ccc(/C=N/NC(=O)c2ccc(-n3cnnn3)cc2)cc1 | 10.8% |
| Clc1ccc(OCCCCCN2CCOCC2)cc1 | -37.6% |
| Cc1cc2oc(C(=O)NC3CCS(=O)(=O)C3)c(C)c2cc1C (stereo not drawn) | 2.69% |
| O=C(NCc1ccccc1Cl)C1CCN(S(=O)(=O)c2cccs2)CC1 | -63.4% |
| O=C(CNC(=O)c1ccco1)NCC(=O)OCc1cccc(Cl)c1 | -13% |
| COc1ccc(CN2CCCC(C(=O)N3CCCCC3)C2)c(OC)c1.O=C(O)C(=O)O (stereo not drawn) | -26.7% |

| SMILES | hERG current change (%, negative = inhibition) at 10uM |
| --- | --- |
| CCN(CC)CCNC(=O)C(C)c1nn(CC)c(=O)c2ccccc12.Cl (stereo not drawn) | 7.49% |
| CCNC(=S)N1CCN(C(c2ccccc2)c2ccccc2)CC1 | 2.6% |
| N#Cc1c(SCC(=O)Nc2nc3ccccc3s2)sc2c(O)cc(=O)[nH]c12 | 20.7% |
| O=[N+]([O-])c1ccc2c(c1)OCCOCCOCCOCCOCCOCCO2 | -64.1% |
| CCOc1ccc(S(=O)(=O)Nc2ccc(C(=O)NCC3(N4CCCCC4)CCCCC3)cc2)cc1 | -45.8% |
| CCC(Oc1ccccc1)C(=O)NC1CCCCCC1 (stereo not drawn) | -0.406% |
| O=C(O)CSc1nc(SCc2ccccc2Cl)nc2c1CCCC2 | 15.4% |
| CCOC(=O)c1cnc(Nc2ccc(OCC)cc2)nc1C | 12.6% |
| Fc1ccc(COc2cccc3cccnc23)cc1 | -8.3% |
| CCOc1ccc(NC(=O)CN(C)C(=O)c2ccc(C3SCCS3)cc2)cc1OCC | -0.427% |
| Cc1c(Cl)cccc1NC(=O)c1cc(-c2ccco2)on1 | -0.802% |
| COc1cccc(-c2cccc(NC(=O)C3CCN(Cc4ccon4)CC3)c2)c1 | -27.8% |
| N#C/C(=C\c1c(N2CCCCC2)nc2ccccn2c1=O)S(=O)(=O)c1ccccc1 | -40.7% |
| O=C(CSc1nnc(CNC(=O)c2cccs2)o1)Nc1cccc(F)c1 | 4.85% |
| COc1cccc(NC(=O)CSc2nc3ccccc3n2C)c1 | -16.5% |
| CCCN1C2CCCC1CC(NC(=O)c1ccc(F)cc1)C2 (stereo not drawn) | -55.3% |
| CC1=C(C(=O)NC2CC(C)(C)Cc3c2cnn3-c2ccc(C)cc2)OCCO1 (stereo not drawn) | 3.64% |
| CCOc1ccccc1CNC(=O)c1ccc(NC(=O)C2=CSCCO2)cc1 | 7.72% |
| CC(=O)NC(=S)Nc1cc(C(=O)O)ccc1Cl | -64.9% |
| Brc1ccccc1OCCCN1CCCCCC1.O=C(O)C(=O)O | -72.6% |
| CC1CCN(CCC(=O)Nc2ccc(Cl)cc2)CC1.Cl | -56.9% |
| O=C(CSC1CS(=O)(=O)c2cc([N+](=O)[O-])ccc21)NNC(=O)c1ccc(Cl)cc1 (stereo not drawn) | -74% |
| CC(=O)c1ccc(N2CCN(CC(O)COC(c3ccccc3)c3ccccc3C)CC2)cc1 (stereo not drawn) | -41% |
| COc1ccc(Nc2nc3ccccc3n3nnnc23)cc1 | -7.93% |

| SMILES | hERG current change (%, negative = inhibition) at 10uM |
| --- | --- |
| CN(CCc1nc2ccccc2[nH]1)Cc1nc(CC2CC2)no1 | -13.7% |
| Cc1ccc(-n2c(=O)[nH]cc(C(=O)Nc3ccc4c(c3)OCCO4)c2=O)cc1C | -5.33% |
| O=C(c1ccccn1)N1CCCC(N2CCN(c3ccc(F)cc3)CC2)C1 (stereo not drawn) | -37.2% |
| CCOC(=O)c1ccccc1CN1C(=O)c2ccccc2S1(=O)=O | -11.1% |
| CCN1CCN(S(=O)(=O)c2ccc(F)c(C(=O)Nc3c(F)cc(F)cc3Br)c2)CC1 | -17.1% |
| O=C(NCC1CCCO1)c1cccc2ccccc12 (stereo not drawn) | 21.2% |
| COc1ccc(CC(=O)Nc2nc3n(n2)C(c2ccccc2)CC(=O)N3)cc1OC (stereo not drawn) | 5.18% |
| CN(C)CCNC(=O)c1cc2c(s1)-c1ccccc1OC2 | -67.2% |
| O=S(=O)(c1ccc(F)cc1)N1CCN(C(=S)NCc2ccccc2)CC1 | 13.8% |
| COc1ccc2nc(C)cc(N3CCC(C(N)=O)CC3)c2c1 | -33.7% |
| N#Cc1ccc(NCCc2ccccn2)c([N+](=O)[O-])c1 | -74% |
| CCOc1ccc(-n2c(SCc3cc(=O)oc4cc(C)ccc34)nnc2-c2cccnc2)cc1 | -70.7% |
| CSc1ccc(CN2CCC(n3nccc3NC(=O)C3CCOC3)CC2)cc1 (stereo not drawn) | -67.8% |
| O=C(NCc1ccc2c(c1)OCO2)c1ccc(CSCc2cccc(Cl)c2)o1 | -11.1% |
| COCCCNCC(O)COc1ccccc1F (stereo not drawn) | 5.58% |
| COC(=O)CCC(=O)N1CCCC(C(=O)c2ccc(Cl)cc2C)C1 (stereo not drawn) | -5.75% |
| CCOc1cc2[nH]c(=S)n(CCCN3CCOCC3)c(=O)c2cc1OCC | -18.5% |
| CCCCCCCNC(=O)CN1N=C(c2ccc(C)cc2)CCC1=O | -67.8% |
| Oc1cccc(C2c3[nH]c4ccccc4c3CCN2Cc2ccoc2)c1 (stereo not drawn) | -29.6% |
| CCOc1ccc(-n2c(SCC(N)=O)nc3c(c2=O)SCC3)cc1 | 12% |
| CCCNC(=O)C/C(C)=N/NC(=O)C(=O)Nc1ccccn1 | 29.4% |
